Pf Dd2 growth: qHTS Primary assay for Inhibitors of Plasmodium falciparum Dd2 growth in vitro; P. falciparum Dd2 growth, SYBR Green, 72 h; Potency, µM (highest dose often 28.9 µM), without a hit: at the highest dose activity, negative = inhibition, most hits filed as inhibitors; 120,000 tested, 4.3% active; active = well fitted inhibition curve with a large enough effect;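 also: plate controls were DMSO vehicle for no effect and reference drug for full effect; nearly all actives have a fitted effect of over 65% in size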
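Infected erythrocytes (Dd2, 0.3% parasitemia, 2.5% hematocrit final) are added to compound in RPMI-1640/Albumax II medium, grown 72 h at 37C in low oxygen, then lysed with saponin/Triton-X containing SYBR Green and read by fluorescence.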
Active calls of the source: *; i = inactive; [ ] = remark or other dose. The full list was thinned out, with hits kept by preference. Potency is read from the fitted curve at half-maximal effect.

SMILES	Pf Dd2 growth
CNC(=O)c1cc(-c2cccc(OC)c2OC)cc2c1OCCN2Cc1cccnc1	13µM*
COc1ccc(-c2cc(C(F)(F)F)nc(SCCC(=O)Nc3ccccc3F)n2)cc1	28%
COc1ccccc1CN1CCC2(CC1)OC(=O)N(Cc1ccccc1F)C2(C)c1ccccc1 (centres undefined)	4µM*
CCOC(=O)C1CCCN(C(=O)C2CC(c3ccccc3)CN(C(=O)c3cccc(F)c3)C2)C1 (centres undefined)	i
CCN1C(=O)C2CC3(CCN(C(=O)CN4CCCC4=O)CC3)CN2C1=O (centres undefined)	6%
O=C(c1ccccc1OCC1CCCN(C2CCC2)C1)N1CCOCC1 (centres undefined)	-19%
CC1=NOC2(CCCN(Cc3ccccn3)C2)C1 (centres undefined)	20%[44.1 µM]
O=C(NCC1CCOCC1)C1CC(=O)N(c2n[nH]c3cc(Br)ccc23)C1 (centres undefined)	-8%
COC(=O)[C@@H]1Cc2c([nH]c3ccccc23)[C@H]2C[C@H](NCCNC(C)=O)C[C@@H](c3ccc(C(F)(F)F)cc3)N21	-1%
COCc1nnc2n1CCC(NC(=O)COc1ccc(Cl)cc1C)CC2 (centres undefined)	i
C=CCNC(=O)N[C@H]1C[C@@H](C(=O)N[C@@H](CCS(C)(=O)=O)C(N)=O)N(C(=O)CSC)C1	4%
Cc1cc2nc3n(c(=O)c2n1CC(=O)N1CCN(c2ccccc2F)CC1)CCCCC3	i
COc1ccc(-c2noc(-c3cccn3CC(=O)Nc3ccc(N(C)C)cc3)n2)cc1F	0%
CCN1c2cc(C(=O)Nc3cccc(SC)c3)ccc2C(=O)N2CCCCCC21 (centres undefined)	6.3µM*
CN(C)Cc1nnc(C2CC(NC(=O)CC3Cc4ccccc4C3)C2)n1C (centres undefined)	-4%
CCC(C(=O)N1CCN(c2ccccc2)C(=O)C1)N1Cc2ccccc2C1=O (centres undefined)	9%
O=C(Cn1nc2c(cc1=O)CCCCC2)Nc1cccc(C(F)(F)F)c1	-27%
COCCN1C(=O)c2ccccc2C(C(=O)Nc2cc(C)ccn2)C12CCCCC2 (centres undefined)	13µM*
O=C(Cn1nc(-c2ccc(Cl)cc2)c2ccccc2c1=O)Nc1cccc(Br)c1	-8%
Cc1cccc(CN2CCC(CNc3ncnc4onc(-c5ccc(Cl)cc5)c34)CC2)c1	-6%
O=C(NC(=O)c1cccc(F)c1)Nc1ccc(-c2cc(C(F)(F)F)nn2-c2ccccc2)cc1	-18%
NCC(=O)N1Cc2ccccc2CC12CCCN(C(=O)c1ccccc1)C2 (centres undefined)	8.9µM*
Cc1cc2cc(-c3c(C)noc3C)nc(N(C)CCN(C)C)c2o1	2µM*
COCC(=O)N1CC(C(=O)NCc2cccc(F)c2)CC(c2ccc(OC)c(OC)c2)C1 (centres undefined)	0%
Cc1c(Cl)cccc1-n1ncc(C(=O)NCCN2CCN(C)CC2)c1C1CCN(C(=O)OC(C)(C)C)CC1	11µM*
SMILES	Pf Dd2 growth
O=C(NCCc1nccc(-c2ccccc2)n1)[C@H]1CCC[C@H](O)C1	-19%
Cc1noc(C)c1-c1cc2cc(CO)oc2c(NC2CCOCC2)n1	-4%[44.1 µM]
CCn1nccc1C(=O)N1CCCC(c2nn(C)c(=O)n2C(C)C)C1 (centres undefined)	8%
CS(=O)(=O)NC[C@H]1OC[C@@H](NC2CCC2)[C@@H]1O	25%[44.1 µM]
Cc1nnc(N2CCC(C(=O)NC3CCCCC3)CC2)c2nn(-c3ccc(Cl)cc3)c(C)c12	12%
Cn1cccc1C(=O)N1C[C@@H](CO)[C@H](c2nc(C3CC3)no2)C1	0%
Cc1nc(N2CCCC2)c2c(C(=O)N3CCN(c4ccc(F)cc4)CC3)c(C)oc2n1	-9%
CC(C)(C)OC(=O)N1CCC(c2c(C(=O)NCCc3ccccc3)cnn2-c2ccc(F)cc2)CC1	11µM*
CN1CCC(C(=O)N2Cc3ccccc3CC3(CCCCN3CC3CCNCC3)C2)CC1 (centres undefined)	18%
CN(C)Cc1ccccc1-c1ccc2n(c1=O)C[C@H]1C[C@@H]2CN(C(=O)C2CCCCC2)C1	-4%[44.1 µM]
CSc1cccc(NC(=O)O[C@@H]2CC[C@]3(C)C(CC[C@@H](O)[C@H]3CC(=O)N3CCCC3)[C@]2(C)CO)c1 (some centres undefined)	5µM*
COCCOC(=O)C1=C(C)N=C2SC=C(CC(=O)NC3CC3)N2C1c1ccc(C)cc1C (centres undefined)	i
COc1ccc(-c2nnc([C@H]3CCN(Cc4ccccc4Cl)C3)o2)cc1	0%[44.1 µM]
COc1ccc(-c2ccc3nc(-c4ccc(SC)cc4)oc3c2)c(OC)c1OC	i
COCCOCC1(CNC(=O)C2CCCC2)C[C@@H](O)[C@@H](O)C1 (some centres undefined)	13%[44.1 µM]
CCN1CCN(Cc2c(O)ccc3c(=O)c(Oc4ccccc4C(C)C)c(C(F)(F)F)oc23)CC1	0.063µM*
O=C(Nc1cccc(-n2cccn2)c1)C1CCCN1CC1CC1 (centres undefined)	i
CCN1CCN(c2ccc(Cl)nn2)C(=O)C1	6%[44.1 µM]
CC(C)CC(=O)N1CCC(N2CC(OCC3CC3)C23CCOCC3)CC1 (centres undefined)	-20%
COc1cccc(CC(=O)N2CCCN(S(=O)(=O)c3ccccc3)CCC(=O)NCC2)c1	-4%
COc1ccc(OCC(=O)Nc2ccc(-c3nc4cc(Cl)ccc4o3)cc2)cc1	5%
NCC(=O)N1CCCC(N2CCN(c3cccc(C(F)(F)F)c3)CC2)C1 (centres undefined)	-18%
CCCN(CC1CCOC1)C(=O)Nc1ccc(Cl)cc1F (centres undefined)	-13%
CCOC(=O)c1ccc(N2C(=O)c3n[nH]c(-c4cccs4)c3C2c2ccc(Cl)cc2Cl)cc1 (centres undefined)	-4%
CC(C(=O)NCc1ccccc1)C1CCOCC1 (centres undefined)	32%
SMILES	Pf Dd2 growth
COc1ccc(CN2CCc3nc(C4CC4)nc(-c4ccc(O)cc4)c3C2)cc1	i
COc1cc(NC(=O)N[C@H]2CO[C@H]3[C@@H]2OC[C@@H]3Nc2nccc(-c3ccc(-c4ccccc4)cc3)n2)cc(OC)c1	-27%
CCC(=O)N1CCc2cc(CNC(=O)c3ccc(C#N)cc3)ccc21	65%
Cc1cnc(-c2cccnc2)n1CC1CCN(C(=O)C2CCC2)CC1	-2%
Cc1ccc(NC(=O)C(=O)NCC(c2cccnc2)N2CCOCC2)cc1Cl (centres undefined)	-12%
Cc1cc(Cn2cc3c4c(cccc42)[C@H](CC(C)C)N[C@H](C(=O)NCc2ccccn2)C3)no1	13µM*
Cc1cccc(C(=O)N2CCCCCNC(=O)[C@@H]3CCCC[C@@H]32)c1	3%
COCCN1CC(CO)C2(CCN(Cc3cccc(C#N)c3)CC2)C1 (centres undefined)	-7%
COc1ccccc1NC(=O)c1ccccc1NC(=O)c1ccccc1	-1%
COc1ccc(NC(=O)Cn2c(-c3ccc(F)cc3)nc(C)c(CCO)c2=O)cc1Cl	-24%
CCOC(=O)c1cnc2c(ccc3ccccc32)c1Nc1ccc(OC)cc1OC	0%
CC1=C[C@@H](CN(C)CCO)[C@H](C(C)C)C[C@H]1Cc1nnc(-c2ccc(C)cc2)o1	10µM*
CCOC(=O)c1ccccc1NC(=O)N(Cc1ccc(C)cc1)Cc1cccn1-c1nnc(N2CCCC2=O)s1	-19%
COc1ccc2[nH]c3c(c2c1)CCN(C)C31CCN(C(=O)c2ccncc2)CC1	-2%
CC(C)C(NC(=O)C1CCN(C(=O)C2CCC2)CC1)c1nc(C2CC2)no1 (centres undefined)	5%
Cc1cccc(N2Cc3c(ncnc3N3CCC(N4CCOCC4)CC3)CN(C)C2=O)c1	12%
COc1ccc(C(=O)N2CCC(N3C(=O)[C@H](OC)[C@@H]3c3ccncc3)CC2)c(OC)c1	-14%
CCC[C@H]1CN(S(=O)(=O)c2ccc(-c3ccn[nH]3)o2)C[C@@H]1N	i
O=C(NCC1CCN(Cc2cccc(Cl)c2)CC1)Nc1cc(Cl)ccc1Cl	i
